Experimental findings from ChEMBL document CHEMBL3988442, “University of Dundee, Small-Polar-MMV Screening Library” (2021) are described below.

Out of some 48,000 compounds screened, about 13,000 (27%) showed an effect of 50% or more. Some of the results follow.

This experiment concerns Wolbachia pipientis. The experiment can be described thus: Anti-Wolbachia Cell-Based Screen. It counts as functional. On the set-up: scale not given: in the data most compounds retested in dose-response had high values. The note with it: 5 µM.
Regarding `Cn1c(CCCNc2nccnc2C#N)nc2ccccc21`, the “Percent Effect” value is given as -4.565%.
`O=C(O)c1ccc(-c2cscn2)cc1`: the “Percent Effect” value came out at -4.979%.
Regarding `CCc1nc(CN2CCCC(N(C)CCn3cncn3)C2)no1` (stereo unspecified), the “Percent Effect” value came out at 8.167%.
Regarding `CN(C)C[C@@H]1CCC[C@@H]2CN(c3cccnc3)C[C@@H]21.O=C(O)C(F)(F)F`, the “Percent Effect” value was found to be 5.573%.
For the compound `NC(=O)C1CCN(C(=O)NCc2ccc(-c3ccn[nH]3)cc2)CC1`, the “Percent Effect” value is 110.5%.
Take `COc1cc(N2CC[C@@H]3O[C@@H](C(=O)NCCN(C)C)C[C@@H]32)ncn1`: the “Percent Effect” value is 104.9%.
On to `O=S(=O)(CCO)Cc1ccc(OCC(F)(F)F)cc1`, for which the “Percent Effect” value is 1.249%.
With `O=C(O)CC[C@@H]1CN(c2ccncc2)CC[C@@H]1N1CCOCC1`, the “Percent Effect” value is -3.387%.
As for `CCc1nc(CN2CCN(C(=O)C3CCCCC3)CC2)cs1`, the “Percent Effect” value amounted to 4.149%.
Then `O=C1CC(NCc2ccncc2)CN1CCc1cccc(Cl)c1` (stereo unspecified), with 73.7%.
For the compound `O=C(Nc1ccccc1C(=O)NCCCN1CCOCC1)c1ccco1`, the “Percent Effect” value came out at 10.69%.
Then `CNc1nc(CS(=O)(=O)c2ccccc2)cs1`, with 7.424%; and `CCN(CC)C1(Cc2cc(-c3cccc(O)c3)on2)COC1`, with -3.325%; and `COc1ccc(C)cc1CN(Cc1nc(C)c(C)o1)C1CCN(C)C1` (stereo unspecified), with -12.97%.
In the case of `CCc1cnc(N)nc1NCCC(=O)NC1CCCCC1`, the “Percent Effect” value is given as 31.74%.
As to `COc1ccc(NC(=O)C2OC(c3cccs3)=NN2C(C)=O)cc1` (stereo unspecified), the “Percent Effect” value is recorded as 116.4%.
Regarding `CN(Cc1cccc(CCN)c1)Cc1cccc2ncccc12`, the “Percent Effect” value was found to be 97.29%.
Take `CC1N(C)C(=O)COC12CCN(Cc1nccs1)CC2.O=C(O)C(F)(F)F` (stereo unspecified): the “Percent Effect” value was determined as 126.1%.
With `COCC1CC2(CCN(Cc3cnn(C)c3)CC2)CN1C(C)C.O=C(O)C(F)(F)F.O=C(O)C(F)(F)F` (stereo unspecified), the “Percent Effect” value is -6.847%.
As for `CC(C(=O)NCc1ccnc(N2CCCC2)c1)n1cncn1` (stereo unspecified), the “Percent Effect” value is on record as -10.11%.
As for `Cc1csc2c(C3CCN(CCCOc4ccccc4)CC3)nc(C)n12`, the “Percent Effect” value is 96.85%.
Regarding `Cc1ccc(N2CCCC(NCc3cccc4c3OCCO4)C2)nn1` (stereo unspecified), the “Percent Effect” value was 17.19%.
Then `COc1ccccc1CC1CCCN(C(=O)c2nccnc2N)C1` (stereo unspecified), with 7.342%; and `OCCCN1CCc2[nH]nc(C(c3ccccc3)c3ccccc3)c2C1`, with -10.74%.
`CCn1cnnc1CNC(=O)c1cc(Cl)ccc1O`: the “Percent Effect” value was 6.278%.
As for `CCCOc1cc(Cl)c(CN2CCNC(C(=O)NC3CC3)C2)cc1OC` (stereo unspecified), the figure is -0.8522%.
With `CNS(=O)(=O)Cc1ccc(CNc2ccc(C#N)cn2)cc1`, the “Percent Effect” value turned out to be 0.03552%.
For `Cn1cc(C(=O)Nc2cc(F)ccc2OCC2CCCO2)ccc1=O` (stereo unspecified), the “Percent Effect” value turned out to be 100.3%.
On to `O=C(CCN1CCCC1C1CCCCC1)N1CCc2sccc2C1` (stereo unspecified), for which the “Percent Effect” value is on record as 3.149%.
`COc1ccncc1NC(=O)c1[nH]nc(C(C)C)c1Br`: the “Percent Effect” value is listed as -9.572%.
On to `CCOCCCNC(=O)C1(C)CCC(=O)N1c1cc(OC)ccc1OC` (stereo unspecified), for which the “Percent Effect” value came out at 128.4%.
As to `CCCNC(=O)CCC(=O)Nc1cc2sc(C)nc2cc1OC`, the “Percent Effect” value is 9.826%.
As for `O=C(NC1(c2nccs2)CCCC1)c1cc(C2CC2)[nH]n1`, the figure is -18.19%; as for `CCN1CCN(C[C@@H]2CN(c3ncccc3C(F)(F)F)C[C@@H]2CO)CC1`, -2.806%; as for `Cc1nnsc1C(=O)N1CCCC(n2nnc3cc(F)ccc32)C1` (stereo unspecified), 86.87%.
With `CN(C)C(=O)C1CCN(c2cncc(-n3cccn3)n2)CC1`, the “Percent Effect” value was 6.063%.
With `CCc1cnc(CNc2ccc(C(=O)NCc3ccco3)cc2C)o1`, the “Percent Effect” value was determined as 4.048%.
On to `COc1cccc(N2CCC(CNc3cc(C)nc4ncnn34)C2)c1` (stereo unspecified), for which the “Percent Effect” value is -5.133%.
As for `Cc1cc(C)n(CC2CCCN2C(=O)c2cnc3n[nH]c(C)c3c2)n1` (stereo unspecified), the “Percent Effect” value is 152.9%.
For the compound `O=C1CO[C@H](c2ccc(NS(=O)(=O)Cc3ccccc3)cc2)[C@@H](CO)N1`, the “Percent Effect” value is on record as -3.508%.
`Cc1cccc(C(=O)NCc2ccnc(N(C)C)c2)n1`: the “Percent Effect” value was determined as -3.78%.
Take `Cc1ccc(C)c2c(O)cc(CN3CCC(c4nncn4C)CC3)nc12`: the “Percent Effect” value is 4.156%.
`O=C1CC2(CCN(S(=O)(=O)C3CC3)C2)CN1c1cncnc1` (stereo unspecified): the “Percent Effect” value is recorded as 7.231%.
On to `Cn1ccc(CN2CCC(CC(=O)N3CCCC3)CC2)cc1=O`, for which the “Percent Effect” value is 63.9%.
As for `Cc1ccc(CN(C)C(=O)CN2CCCCC2Cn2cncn2)o1` (stereo unspecified), the figure is -8.08%; as for `N#Cc1ccccc1C(=O)N1CCC2(CC(=O)NC2=O)C1` (stereo unspecified), -23.72%; as for `COCCN1C[C@H]2CC[C@@H]1CN(C(=O)c1ccc(Cl)cc1)C2`, 3.109%.
In the case of `COC1CCN(CCNC(=O)NC(C)c2ccc(F)c(F)c2)CC1` (stereo unspecified), the “Percent Effect” value is on record as 2.95%.
In the case of `CN(CC(=O)N1CCCC(n2ccnc2)C1)c1cnccn1` (stereo unspecified), the “Percent Effect” value is -4.389%.
As for `O=C(Nc1cccnc1)C1CCCN(c2cc(-n3cccn3)ncn2)C1` (stereo unspecified), the figure is -6.997%.
As for `c1csc(CN2CCC3(CC2)COCCN3CC2CC2)n1`, the “Percent Effect” value is reported as -11.56%.
With `O=C(NCc1nnc2n1CCCCC2)N1CCC2(CCCCC2)C1`, the “Percent Effect” value is -0.2574%.
Regarding `CCc1nnc(Nc2cc(C)nc(C3CCN(c4ncccn4)C3)n2)s1` (stereo unspecified), the “Percent Effect” value is on record as 164.2%.
In the case of `CN(C)CCCn1ccc(-c2cccc(-c3cncnc3)c2)n1`, the “Percent Effect” value stood at -27.48%.
In the case of `O=C(NCCc1ccccc1F)NCC(O)c1cccc(F)c1` (stereo unspecified), the “Percent Effect” value was found to be 91.24%.
Consider `CNc1ccnc(N2C[C@@H]3CC[C@H](C2)N(CCOC)C3=O)n1`, for which the “Percent Effect” value worked out at -5.532%.
Regarding `CCn1nnc(NCc2cc(Br)cc(Br)c2OC)n1`, the “Percent Effect” value is listed as 107.9%.
With `CC1CN(C(=O)c2nccnc2N)c2ccc(F)cc2O1` (stereo unspecified), the “Percent Effect” value came to -7.593%.
For `Cc1ncc(C)c(N2CCC(CCc3ccccc3)(C(=O)O)CC2)n1`, the “Percent Effect” value is reported as 1.128%.
`c1cc2c(cc1CSCc1noc(C3CC3)n1)OCCO2`: the “Percent Effect” value worked out at 98.07%.
`CCc1ncc(C(=O)N2CCN(c3nc(C)cc(OC)n3)CC2)s1`: the “Percent Effect” value is -13.57%.
As to `O=c1cc(N2CCCCC2)cnn1CC(O)C(F)(F)F` (stereo unspecified), the “Percent Effect” value turned out to be 110.9%.
`CC(C)CNC(=O)[C@H]1CCS(=O)(=O)[C@@H]2CN(CC(C)C)C[C@H]12.O=C(O)C(F)(F)F`: the “Percent Effect” value stood at 102.6%.
Take `O=C1CCC2(CCCN(C(=O)c3cnccn3)CC2)N1` (stereo unspecified): the “Percent Effect” value is recorded as -28.51%.
Turning to `CC(NC(=O)C1CCCC1)c1nncn1C(C)C` (stereo unspecified), the “Percent Effect” value is recorded as 0%.
For the compound `CCO[C@H]1CO[C@@]2(CCCN(Cc3nc(C)cs3)C2)C1.O=C(O)C(F)(F)F`, the “Percent Effect” value was found to be -3.246%.
Turning to `CN(Cc1ccccc1)C(=O)CN1CCCC1c1cnn(C)c1` (stereo unspecified), the “Percent Effect” value stood at -36.94%.
For the compound `CCCc1nc(CN(CC)C(=O)c2ccc(OC)c(OC)c2)no1`, the “Percent Effect” value is -5.69%.
With `COC1CN(CCO)S(=O)(=O)c2ccccc21` (stereo unspecified), the “Percent Effect” value is reported as 103.3%.
As for `Cn1c(=O)ccn(CC(=O)Nc2cccnc2)c1=O`, the “Percent Effect” value worked out at 18.35%.
On to `CCCN1CCCC2(CCN(S(=O)(=O)c3cc(C)nn3CC)C2)C1=O` (stereo unspecified), for which the “Percent Effect” value is listed as -15.13%.
Take `Cc1cc(C(=O)NCCN2CCN(S(C)(=O)=O)CC2)no1.Cl`: the “Percent Effect” value came to 11.14%.
Turning to `COc1cccc(N2CCN(C(C(=O)O)c3ccc(OC)nc3)CC2)c1` (stereo unspecified), the “Percent Effect” value is recorded as -2.782%.
Turning to `Cc1[nH]ccc1C(=O)N(Cc1ccc(O)cc1)CC1CC1`, the “Percent Effect” value was 16.53%.
For the compound `NC(=O)C1CCN(CC(=O)N(Cc2ccccc2)Cc2nccs2)CC1`, the “Percent Effect” value turned out to be 113.3%.
For `O=C(Cc1cccnc1)N1CCC(c2nnc(-c3ccccn3)o2)CC1`, the “Percent Effect” value turned out to be 116.7%.
As for `O=C(N1CCOCC1)[C@@]12CCO[C@@H]1CCN(CCN1CCCCC1)C2.O=C(O)C(F)(F)F.O=C(O)C(F)(F)F`, the figure is 12.15%; as for `Cc1ccc(N2CCc3sc(C(=O)NCCN4CCCC4)cc32)nn1`, 102.9%; as for `CC(C)Cn1c2c(ccc1=O)CC(N)CC2` (stereo unspecified), -23.17%.
As for `NCCn1cc(C(=O)NCc2ccccc2Cn2cccn2)nn1`, the figure is -26.32%; as for `Cc1cccc(C(C(=O)NCCc2nc(C)cc(=O)[nH]2)N(C)C)c1` (stereo unspecified), 7.079%.
On to `CCOc1ccc(C(=O)NCc2ccnc(N3CCN(C)CC3)c2)cn1`, for which the “Percent Effect” value is given as 4.898%.
For the compound `Cc1cc(CN2CCN(C(=O)c3sccc3C(C)C)CC2)no1`, the “Percent Effect” value was found to be -0.2452%.
Then `O=C(NC1CC1)[C@@H]1CCO[C@@H]2CCN(C3CCOCC3)C[C@@H]21.O=C(O)C(F)(F)F`, with -4.22%; and `Cc1cnn(CC2CCCN2C(=O)c2csc(-c3nnc[nH]3)n2)c1` (stereo unspecified), with 136%.
With `O=C(c1ccc(C2CCCN2C(=O)c2ccoc2)s1)N1CCOCC1` (stereo unspecified), the “Percent Effect” value came to -19.01%.
Then `CCc1cnccc1C(=O)NC1CCN(C(=O)OC)CC1`, with 94.08%; and `CCN1CC(C(=O)NCCOc2ccc3c(c2)OCO3)CC1=O` (stereo unspecified), with 101.2%; and `O=S1(=O)C[C@@H]2[C@H](C1)N(Cc1cccc(O)c1)CCN2CC1CC1`, with -9.844%.
As for `CN(C)c1ccc(CNC(=O)NCCc2cn3ccccc3n2)cn1`, the figure is 118.9%; as for `CCc1cnc(N2CC[C@H]3[C@@H]2CCC(=O)N3CC2CCOCC2)nc1.O=C(O)C(F)(F)F`, -1.93%; as for `CN(Cc1ccc(C2CC(=O)Nc3cc4[nH]ncc4cc32)o1)S(C)(=O)=O` (stereo unspecified), 6.583%.
For the compound `Cc1cnn(CC2CCCN2C(=O)c2cccc3c2OCO3)c1` (stereo unspecified), the “Percent Effect” value was found to be -6.859%.
Consider `CN(C)C(=O)c1ccc2c(c1)N(C)C(CC(=O)NCCC(C)(C)C)CO2` (stereo unspecified), for which the “Percent Effect” value was 1.305%.
`CCOCC1COCCC12CCN(C(=O)CS(C)(=O)=O)CC2` (stereo unspecified): the “Percent Effect” value was -11.35%.
Then `CCOC(=O)c1ccc(CNC(=O)c2ccc(Cl)cn2)o1`, with -5.208%.
Turning to `COCCn1ccc2cc(NC(=O)COC)ccc21`, the “Percent Effect” value is given as 1.286%.
Regarding `CCN1C(=O)CC(N(C)Cc2nc3ccccc3c(=O)[nH]2)C1=O` (stereo unspecified), the “Percent Effect” value is -2.279%.
Take `CC(C)NC(=O)N1CCCCCC1C1CCN(c2ncccn2)CC1` (stereo unspecified): the “Percent Effect” value amounted to -15.72%.
Regarding `CCOCC(=O)NCCc1nc(C)cc(C(F)(F)F)n1`, the “Percent Effect” value is listed as 110.5%.
For the compound `O=C(Cc1ccco1)N1CCC2(CCOCC2COCC2CC2)CC1` (stereo unspecified), the “Percent Effect” value is -44.1%.
